# Assay outcomes deposited in PubChem by several laboratories.
# Bfl-1 Bim block: inhibitors of Bim-Bfl-1 interaction, human. Q16548. Bead-based flow cytometry, Bim-Bfl-1 binding inhibition. inhibition, % at 10 µM. 0.12% of 190,000 active;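 note: 0% = wells without compound plus tracer and 100% = blocker peptide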
# Target sequence (Q16548 whole entry, looked up): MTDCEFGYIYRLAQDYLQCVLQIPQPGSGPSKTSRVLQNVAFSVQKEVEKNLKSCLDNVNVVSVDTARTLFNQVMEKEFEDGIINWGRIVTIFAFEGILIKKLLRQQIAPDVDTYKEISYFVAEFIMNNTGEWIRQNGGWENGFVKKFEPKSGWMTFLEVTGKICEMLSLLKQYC
# BCLXL inh: Bcl-xL (human) inhibition; Q07817; GST-Bcl-xL / FITC-Bim BH3 peptide fluorescence polarization; inhibition, % at 10.9 µM; 0.7% of 320,000 active; AID 2129;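 active = inhibition above the mean of all tested compounds plus 3 SD, cutoff set per campaign, cut at about 30% in these data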;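 note: 0% = DMSO wells and 100% = unlabeled Bim-BH3 peptide competitor; inhibitors lower millipolarization by displacing the labeled peptide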
# Bcl-XL Bim block: human Bim-Bcl-XL interaction inhibition; Q07817; Bim peptide-Bcl-XL binding, bead flow cytometry, fluorescence; inhibition, % at 10 µM; 0.04% of 190,000 active; AID 1007
# Bim-Bcl-W: human Bim-Bcl-W interaction inhibition. Q92843. bead-based flow cytometry, Bim peptide-Bcl-W binding. inhibition, % at 10 µM. 0.02% of 190,000 active. AID 952;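 note: 0% = bound tracer without compound and 100% = peptide blocker; higher means less fluorescent Bim peptide bound to Bcl-W beads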
# Bim-Bcl-2: disrupts Bim peptide binding to human Bcl-2. 0.06% of 190,000 active. inhibition, % at 10 µM. Bead-based flow cytometry, Bim peptide-Bcl-2 binding. AID 950. P10415; in the data active = inhibition above about 40%;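 note: 0% = no compound wells with probe peptide and 100% = reference peptide inhibitor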
# Target sequence (P10415 whole entry, looked up): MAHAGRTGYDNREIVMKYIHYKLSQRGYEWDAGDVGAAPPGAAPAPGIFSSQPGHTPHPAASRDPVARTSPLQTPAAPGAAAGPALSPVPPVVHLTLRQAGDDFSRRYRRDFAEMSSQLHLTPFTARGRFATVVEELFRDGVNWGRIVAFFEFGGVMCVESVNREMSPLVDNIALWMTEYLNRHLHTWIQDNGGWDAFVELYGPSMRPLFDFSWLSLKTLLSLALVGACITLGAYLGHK
# Bim-Bcl-B: disrupts Bim peptide binding to human Bcl-B | 0.073% of 190,000 active | bead-based flow cytometry | inhibition, % at 10 µM;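 note: 0% = tracer peptide without compound and 100% = reference inhibitor peptide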
# * hit, by the source's call; / = not tested or not shown; + = active, no number. Sampled rows, rich in hits. Any-hit rate of the full collection: about 0.81%. Cut-off read from the data, not from the text of the source, unless noted: active = inhibition above about 40%.
SMILES,Bfl-1 Bim block,BCLXL inh,Bcl-XL Bim block,Bim-Bcl-W,Bim-Bcl-2,Bim-Bcl-B
Cc1cc(Oc2ccc(=O)[nH]n2)nc(Cl)n1,/,40*,/,/,/,/
CCC1OC23CCCCC2C(C#N)(C(=N)O3)C1(C#N)C#N (configuration not stated),1,77*,0,1,2,3
Cc1ccc(/C=N/NC(=O)CSc2nnc(-c3ccc(Cl)cc3)n2-c2ccccc2)o1,0,10,-4,-2,0,48*
Cc1ccc(-c2ccccc2NC(=O)CS(=O)CC(=O)Nc2ccc(C)c(Cl)c2)o1 (configuration not stated),/,119*,/,/,/,/
O=C(N/N=C/c1ccncc1)c1cccc(NC(=O)c2ccccc2Cl)c1,34,2,43*,29,32,21
CCOc1cc(C(=O)OC(C)C(=O)Nc2ccc(NC(C)=O)cc2)ccc1OCC(=O)N1CCCCC1 (configuration not stated),/,-4,/,/,/,/
COc1ccc(OC)c(NC(=O)CCCN2C(=S)NC(C)(C)CC2C)c1 (configuration not stated),50*,3,49*,42*,43*,54*
O=C(O)C1=CC[C@@H](c2ccc(Cl)cc2)N(S(=O)(=O)c2ccc(Cl)cc2)[C@H]1c1cccc(Cl)c1,/,-3,/,/,/,/
CCN(CCCNC(=O)Cn1ncc2c([nH]c3ccc(C)cc32)c1=O)c1ccccc1,/,-1,/,/,/,/
O=C1c2ccccc2-c2onc3c(N4CCN(CCO)CC4)cc(N4CCN(C(=O)c5ccco5)CC4)c1c23,/,63*,/,/,/,/
O=C(NC1CCCCC1)C(c1cccs1)N(C(=O)c1ccccn1)c1ccccc1 (configuration not stated),-10,3,-8,-3,-10,-8
S=C(Nc1ccc2nc(-c3ccccn3)c(-c3ccccn3)nc2c1)N1CCOCC1,1,60*,-1,2,2,-6
COc1cc2c(cc1OC)C(c1ccccc1C(F)(F)F)CC(=O)N2 (configuration not stated),/,3,/,/,/,/
O=C(O)c1ccc(N2CCCCCC2)c(N2C(=O)c3ccccc3C2=O)c1,-23,7,-15,-8,-20,-10
CCCCn1c(=O)[nH]c2nc3cc(N)ccc3nc2c1=O,-2,+,-4,-2,2,7
CCOCCc1nnc(NC(=O)CS(=O)(=O)Cc2ccccc2)s1,/,4,/,/,/,/
COCCN1Cc2cccc(C(=O)NC(C)CCc3ccco3)c2C1=O (configuration not stated),-2,-2,0,0,-1,-3
COc1ccc(N(C)C(=O)Nc2ccc3nsnc3c2)cc1,-3,/,-2,0,-4,-3
O=C(c1cnn2c(C(F)(F)F)cc(-c3cccs3)nc12)N1CCN(C(c2ccccc2)c2ccccc2)CC1,1,85*,2,5,-1,-10
CCOC(=O)CNC(=O)Cc1ccc(OC)cc1,/,6,/,/,/,/
COc1ccc2nc(SCC(=O)N3CCCCC3)c(C#N)cc2c1,-2,2,-2,-5,-4,-14
Cn1nc(-c2ccc(Cl)cc2)nc2c(=O)n(C)c(=O)nc1-2,-2,90*,-2,-2,-3,-2
Cc1ccnc(NC(=O)C2CC(=O)N(Cc3ccccc3)C2)c1 (configuration not stated),/,-1,/,/,/,/
CC(C)N=c1cc2n(-c3ccc(Cl)cc3)c3ccccc3nc-2cc1Nc1ccc(Cl)cc1,/,78*,/,/,/,/
CC(C)Sc1nc(N2CCOCC2)c2c(c1C#N)CC(C)(C)N(C)C2,-8,50*,-3,0,-6,-4
SMILES,Bfl-1 Bim block,BCLXL inh,Bcl-XL Bim block,Bim-Bcl-W,Bim-Bcl-2,Bim-Bcl-B
c1ccc2c(c1)CCCN2Cc1nnnn1C1CCCC1,-15,104*,-8,-3,-6,-8
O=C(CCC(=O)N(CC(=O)NC1CCCCC1)Cc1cccs1)Nc1ccccn1,-4,2,-5,-3,-5,-4
Nn1c(SCC(=O)Nc2ccccc2Br)nnc1-c1ccco1,/,1,/,/,/,/
O=C(Nc1ccc(N2CCOCC2)cc1)Nc1ccc2nc(-c3ccco3)c(-c3ccco3)nc2c1,29,20,6,14,5,0
Nc1ccc2c3c(cccc13)CC2,1,38*,-2,0,0,-1
O=C(N/N=C/c1cc2c3c(c1O)CCCN3CCC2)c1ccccc1O,19,/,25,23,28,18
O=c1[nH]c(C(Cl)Cl)nc2sc3c(c12)CCN(Cc1ccccc1)C3,23,78*,3,7,13,16
Cn1cnnc1SCC(=O)Nc1ccc(N2CCCCC2)cc1,/,-3,/,/,/,/
CCOC(=O)C(=O)c1c(-c2ccc(C)cc2)nc2ccccn12,-3,63*,-4,0,-3,-5
CCOc1ccc2c(c1)/C(=C(\C(Cl)=C(Cl)Cl)[N+](=O)[O-])N2,17,130*,9,12,7,-13
